In the library only some 5.7% were active in any assay of this set; here they are far more common.
GLP1R cytotox – cytotoxicity in counter-screen for GLP-1R inverse agonists | HEK293 cAMP-luciferase reporter cells, luminescence, 24 h | Potency, µM (titrated, usually from 38.3 µM), actives largely listed as inhibitors | 410,000 compounds, 0.13% hits | AID 624418;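 note: loss of luciferase light is scored as toxicity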
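Seeding density was 200 cells/uL; after overnight-length (12 h) culture, 23 nL compounds went on for 24 h at 37 °C. Readout used a luciferase detection reagent, luminescence taken after 12 min at room temperature.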
DRD3 agonist – activates the human D3 dopamine receptor | P35462 | D3R DiscoveRx beta-arrestin cells, luminescence, 90 min | max activation, % | 410,000 compounds, 0.58% hits | AID 652048; in the data active = max activation above about 30%
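Cells at 1500/well, incubated overnight, then treated with pinned compounds (dopamine as control) for 90 min at 37 degrees C. DiscoveRx reagent added for 30 - 60 minutes at room temperature; luminescence read.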
ClpP mod – qHTS Assay for Activators of ClpP; Potency, µM (titrated, usually from 57.5 µM); AID 651965, 2013; purified B. subtilis ClpP, FRET peptide cleavage, 20 min; ATP-dependent Clp protease proteolytic subunit (Bacillus subtilis (strain 168)), P80244; 340,000 compounds, 1.9% hits; active = well fitted falling curve with a large enough effect; inconclusive = small, poorly fitted or top-dose-only effect; inactive = no such curve, though single readings can be large or run the other way; note: the source files actives as falling curves though it sought activators and does not explain the sign; nearly all actives have a fitted effect of over 65% in size
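ClpP 10 microg/mL final, pH 8 Tris/KCl buffer with BSA, glycerol, Tween-20; compound pinned in; FRET-FV substrate; RT 20 min; Ex320/Em430; ΔFRET vs ADEP 5.8 microM, DMSO, no enzyme.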
GLP1R ag – activates the human GLP-1 receptor | HEK293 GLP-1R CRE-luciferase, luminescence, 4-6 h; cells express a hypersensitive GLP-1R form | Potency, µM (doses to about 45.6 µM), hits mostly activators | 380,000 compounds, 0.007% hits | AID 624172
GLP1R inv ag – acts as inverse agonist at human GLP-1 receptor; AID 624417; HEK293 GLP-1R CRE-luciferase, luminescence, 24 h; GLP-1R form is constitutively active; P43220; Potency, µM (titrated, usually from 38.3 µM), actives largely listed as inhibitors; 410,000 compounds, 1.6% hits; note: nearly all actives have a fitted effect of over 55% in size
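Seeding at 200 cells/uL, 12 h culture, 24 hr compound treatment, then luciferase reagent and a luminescence read; cells are HEK293 stably expressing a constitutively active GLP-1R plus cAMP-responsive luciferase.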
DRD3 antagonist – antagonists of human D3 dopamine receptor | D3R cells, DiscoveRx beta-arrestin luminescence, antagonist mode; active compounds read low | max response, negative = inhibition, % | 360,000 compounds, 2.5% hits; in the data active = max response below about -50%; inconclusive = no clear call, values can overlap the other calls
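Cells plated overnight at 1500 cells/well, then exposed to library compounds with dopamine controls for 90 minutes at 37 degrees C. DiscoveRx reagent added for 30–60 minutes at room temperature; luminescence read, quantitative HTS format.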
Each line names hits and unclear results; the compound was inactive in the other large screens; ! = a repeat was not active. Unless noted, calls come from the whole dose curve; as a rule, active = well fitted curve in the direction sought with a large enough effect; inconclusive = small, poorly fitted or top-dose-only effect, or another doubt; inactive = no such curve, though single readings can be large; an effect the other way counts as inactive or inconclusive.

O=[N+]([O-])c1ccc(N2CCCC(C(F)(F)F)C2)c2ccncc12 (stereo unspecified)	DRD3 agonist 31.7 (no result: ClpP mod)
C[C@@H]1CN([C@@H](C)CO)C(=O)c2c(c3ccccc3n2C)-c2ccccc2CO[C@H]1CN(C)S(=O)(=O)c1ccc(C#N)cc1	GLP1R inv ag inconclusive
CCN1CCN(P2(=O)C=C(c3ccccc3)OC(c3ccccc3)=C2)CC1	GLP1R cytotox inconclusive, DRD3 antagonist -81
CC1CCC(C(C)C)C(OC(=O)COC(=O)c2ccccc2N)C1 (stereo unspecified)	ClpP mod 28µM, GLP1R inv ag inconclusive
COc1cc(CNCCc2c[nH]c3ccccc23)cc(OC)c1	GLP1R inv ag inconclusive, DRD3 antagonist -68.5
Cc1cccn2c(NCC3CCCO3)c(C(C)C)nc12 (stereo unspecified)	ClpP mod 22.4µM
C[C@@H]1[C@H](O)[C@@H](C)/C=C/C=C/CC/C=C/C=C/C=C/C=C/[C@H](O[C@H]2O[C@@H](C)[C@H](O)[C@@H](N)[C@H]2O)CC2O[C@](O)(C[C@@H](O)[C@H](O)CC[C@@H](O)C[C@@H](O)C[C@@H](O)CC(=O)O[C@H]1C)C[C@H](O)[C@H]2C(=O)O	none (no result: GLP1R cytotox, ClpP mod, GLP1R ag, GLP1R inv ag, DRD3 antagonist)
CC1CCC(C(C)C)C(OC(=O)Cn2c(-c3ccc(Br)cc3)[n+](C)c3ccccc32)C1 (stereo unspecified)	GLP1R cytotox inconclusive, GLP1R inv ag inconclusive, DRD3 antagonist -67!
COc1cccc(NP(=O)(Oc2ccccc2)Oc2ccccc2)c1	GLP1R inv ag 5.01µM
C[N+]1([O-])[C@H]2CC[C@H]1CC(OC(=O)[C@@H](CO)c1ccccc1)C2 (stereo partly specified)	none (no result: GLP1R cytotox, DRD3 agonist, ClpP mod, GLP1R inv ag, DRD3 antagonist)
Cc1cc(C)cc(-n2c(/C=C/c3cccc(F)c3)nc3ccccc3c2=O)c1	none (no result: GLP1R ag, DRD3 antagonist)
Cn1c(O)c(C(=N)COc2ccccc2)c(=O)n(C)c1=O	DRD3 agonist 45.4
CC(Cc1ccccc1)NCCn1cnc2c1c(=O)n(C)c(=O)n2C (stereo unspecified)	none (no result: GLP1R cytotox, ClpP mod, GLP1R inv ag, DRD3 antagonist)
CCCCOc1ccc(C(=O)NCCc2csc(-c3ccc(OC)cc3)n2)cc1	ClpP mod 22.4µM (no result: GLP1R ag, DRD3 antagonist)
Nc1ccc2ccc3cccc[n+]3c2c1	none (no result: ClpP mod)
COc1ccc(CC(N)c2csc(Nc3nncc4ccccc34)n2)cc1 (stereo unspecified)	GLP1R cytotox inconclusive, GLP1R inv ag inconclusive
CC(Cc1ccccc1)NC(=O)CN1CCCC1=O (stereo unspecified)	none (no result: ClpP mod)
N#CC(C(=O)C12CC3CC(CC(C3)C1)C2)c1nc2ccccc2[nH]1 (stereo unspecified)	ClpP mod inconclusive, GLP1R inv ag 1.1µM
Cc1ccc(Cn2c(SCc3ccc(C(=O)NC4CCCC4)cc3)nc3ccncc32)cc1	GLP1R inv ag inconclusive (no result: GLP1R ag, DRD3 antagonist)
Cc1ccc(C(=O)CC(=O)c2cccc(F)c2)c(O)c1	GLP1R inv ag inconclusive, DRD3 antagonist -62.0
C#CCN(C[C@@H]1[C@@H](OC(=O)Nc2c(C)noc2C)[C@@H](OC(=O)Nc2c(C)noc2C)Cn2c(=O)n(CCCCCC)c(=O)n21)S(=O)(=O)c1ccc(C)cc1	GLP1R inv ag inconclusive
C[N+]1([O-])[C@@H]2CC[C@H]1CC(OC(=O)[C@@H](CO)c1ccccc1)C2 (stereo partly specified)	none (no result: GLP1R cytotox, DRD3 agonist, ClpP mod, GLP1R inv ag, DRD3 antagonist)
CCCCCCC(=O)O[C@H]1CC[C@H]2[C@@H]3CC[C@H]4CC(=O)C=C(C)[C@]4(C)[C@H]3CC[C@]12C	none (no result: GLP1R cytotox, ClpP mod, GLP1R ag, GLP1R inv ag, DRD3 antagonist)
CC(=NCCC(c1ccccc1)c1ccccc1)c1c(O)n(C)c(=O)n(C)c1=O	none
Cc1ccsc1C(=O)C1CCCN(Cc2ccccc2O)C1 (stereo unspecified)	GLP1R inv ag inconclusive, DRD3 antagonist -52.8 (no result: ClpP mod)
CCC1(CC(C)C)C(=O)NC(=S)NC1=O	none
O=C(NCC(c1ccco1)N1CCCC1)c1cccc(S(=O)(=O)N2CCc3ccccc32)c1 (stereo unspecified)	GLP1R inv ag inconclusive, DRD3 antagonist inconclusive
CCC1C2CC3C4N(C)c5ccccc5C45CC(C2C5O)N3[C@@H]1O (stereo partly specified)	DRD3 antagonist -70
COc1ccc(C(=O)C2CCCN(Cc3ccon3)C2)c(OC)c1 (stereo unspecified)	none (no result: ClpP mod)
O=C(CCC(=O)N1C[C@H]2C[C@@H](C1)c1cccc(=O)n1C2)NCc1cccc(C(F)(F)F)c1	none
COC(=O)c1ccc(CN2CCN(Cc3ccccc3)CC2)cc1	DRD3 antagonist -81.5
CC1C(=O)C(C)C(c2ccc(Cl)cc2)NC1c1ccc(Cl)cc1 (stereo unspecified)	GLP1R inv ag inconclusive, DRD3 antagonist -60.6 (no result: ClpP mod)
CC(c1ccccc1)n1cncc1C(=O)N1CCCC1=O (stereo unspecified)	DRD3 agonist 30
OCCN1C2CCC1CC(O)(c1ccc(F)cc1)C2 (stereo unspecified)	DRD3 antagonist -68.3
C[C@@H]1CCCCO[C@@H](CN(C)CC2CCCCC2)[C@@H](C)CN([C@H](C)CO)C(=O)c2cc(NS(=O)(=O)c3ccc(Cl)cc3)ccc2O1	GLP1R cytotox inconclusive, GLP1R inv ag 10µM
O=S1(=O)N(CCN2CC=C(c3c[nH]c4cc(F)ccc34)CC2)c2cccc3c2N1CCC3	GLP1R inv ag inconclusive, DRD3 antagonist -100.5
C=C[C@@H]1C[C@@]1(C)[C@@H](NP(=O)(c1ccccc1)c1ccccc1)c1ccccc1	GLP1R inv ag 10µM
C[C@H](CO)N1C[C@H](C)[C@H](CN(C)S(=O)(=O)c2ccccc2)Oc2ccc(NC(=O)NC3CCCCC3)cc2CC1=O	GLP1R cytotox inconclusive, GLP1R inv ag inconclusive, DRD3 antagonist inconclusive
CCOc1cc(-c2nc3c(C)cccn3c2NCC2CCCO2)ccc1O (stereo unspecified)	ClpP mod 14.1µM
O=C1C=C(N2CC2)c2ccccc2C1=O	none
O=C(c1cccn2c(=O)c3cc(Cl)ccc3nc12)N1CCC2(CC1)OCCO2	ClpP mod 25µM
O=c1[nH]c(CN2CC=C(c3ccccc3)CC2)nc2cc(C(F)(F)F)ccc12	none
CCOC(=O)c1cc2cc(OC)ccc2n1C1CCN(Cc2ccccc2)CC1	GLP1R inv ag inconclusive, DRD3 antagonist -89
O=P(Nc1cccc(Cl)c1)(Oc1ccccc1)Oc1ccccc1	DRD3 agonist 31.6, GLP1R inv ag 8.91µM (no result: ClpP mod)
CCOC(=O)c1ccc(N2C(=O)c3n[nH]c(-c4cccs4)c3C2c2ccc(OC)cc2OC)cc1 (stereo unspecified)	ClpP mod inconclusive (no result: DRD3 antagonist)
CCN1CCN(C2=C(NS(=O)(=O)c3ccccc3)C(=O)c3ccccc3C2=O)CC1	GLP1R cytotox inconclusive
Cc1c(C)c2ccc(OCC(=O)N3CCC(C(=O)O)(c4ccccc4)CC3)cc2oc1=O	none
